Compound activity (PubChem BioAssay)
Pf growth 96h = P. falciparum growth inhibition at 96 hour, primary screen for plastid delayed-death inhibitors; P. falciparum luciferase reporter growth, 96 h; Potency, µM (titrated, usually from 28.7 µM), actives largely listed as inhibitors; 6.9% of 320,000 active
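Luminescence readout: decreased luciferase signal marks inhibited growth of reporter-expressing P. falciparum in infected red cells (2% hematocrit, 0.05% parasitemia final), exposed to compound two generations (96 h, 37 C, 5% CO2).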
Shiga inhibitor = Shiga toxin inhibition. Vero cells, Shiga toxin protein synthesis inhibition reporter. inhibition, % at 38.7 µM. 9.2% of 290,000 active; in the data active = inhibition mostly above about 28%, no sharp cut-off; inactive = mostly below about 43%
Pf growth 48h = P. falciparum growth inhibition at 48 hours (one generation). AID 504832. Potency, µM (highest dose often 28.7 µM), actives largely listed as inhibitors. P. falciparum luciferase growth in erythrocytes, 48 h. 5.9% of 310,000 active
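Growth was read as firefly luciferase luminescence after a 48 h, 37 C, 5% CO2 exposure of compounds to reporter-bearing P. falciparum cultures (0.1% parasitemia, 2% hematocrit final) in Albumax-supplemented RPMI 1640.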
LmPK inhibitor = inhibitors of Leishmania mexicana pyruvate kinase | Q27686 | 0.37% of 290,000 active | AID 1721 | purified LmPK, Kinase-Glo ATP luminescence, 1 h | Potency, µM (titrated, usually from 57.5 µM), usual class: inhibitors
Target sequence (Q27686 whole entry, looked up): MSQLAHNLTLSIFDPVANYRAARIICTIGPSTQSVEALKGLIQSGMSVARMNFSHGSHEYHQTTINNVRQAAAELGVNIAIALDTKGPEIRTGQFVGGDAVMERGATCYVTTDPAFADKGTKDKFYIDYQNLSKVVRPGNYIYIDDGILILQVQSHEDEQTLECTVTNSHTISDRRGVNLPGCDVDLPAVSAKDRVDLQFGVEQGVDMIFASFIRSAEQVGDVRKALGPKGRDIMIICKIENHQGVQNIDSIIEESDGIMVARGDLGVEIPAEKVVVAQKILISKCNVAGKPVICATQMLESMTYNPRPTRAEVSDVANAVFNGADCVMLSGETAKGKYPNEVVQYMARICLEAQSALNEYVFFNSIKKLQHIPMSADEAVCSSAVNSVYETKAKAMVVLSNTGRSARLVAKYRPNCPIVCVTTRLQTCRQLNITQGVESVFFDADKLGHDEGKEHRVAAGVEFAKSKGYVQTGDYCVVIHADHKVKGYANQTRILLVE
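Purified LmPK (0.1 nM) converted ADP (0.1 mM) to ATP with PEP (0.5 mM) in imidazole buffer pH 7.2 with KCl and MgCl2, 1 h at room temperature. ATP was read by Kinase-Glo luminescence; data normalized to uninhibited and no-enzyme controls.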
Cycloheximide cs = affects cycloheximide protein synthesis inhibition readout, counter-screen; cell reporter, cycloheximide protein synthesis inhibition counterscreen; max response, %; AID 2314; 12% of 300,000 active; in the data active = max response mostly above about 13%, no sharp cut-off; inactive = mostly below about 14%; also: read at 38.3 µM for the half of the compounds with a filed dose
Each line names hits and unclear results; the compound was inactive in the other large screens. An excerpt weighted towards active compounds, which were near 22% of everything screened. Unless noted, calls follow the shape of the dose curve; as a rule, active = well fitted inhibition curve with a large enough effect; inconclusive = small, poorly fitted or top-dose-only effect, or another doubt; inactive = no such curve, though single readings can be large or run the other way.

O=C(Nc1cccc(F)c1)Nc1cccc(Cl)c1	Pf growth 96h inconclusive, Pf growth 48h inconclusive, Cycloheximide cs 28 (no result: Shiga inhibitor)
O=C(O)c1ccc2c(c1)SC1=NS(=O)(=O)CCN12	none
COc1ccc(NC(=O)N2Cc3ccccc3CC2C(=O)NC(C)(C)C)cc1 (stereo not given)	none
COc1ccccc1NC(=S)N(Cc1ccco1)Cc1cc2cc(C)ccc2[nH]c1=O	Pf growth 96h inconclusive, Pf growth 48h 11.7µM
CC/C(=N\N1CCCCCC1)c1c(O)n(-c2ccc(C)cc2)c(=O)[nH]c1=O	Pf growth 96h 2.1µM, Pf growth 48h inconclusive, Cycloheximide cs 18
COc1cc(OC)cc(C(=O)NC(=S)Nc2nc(-c3cc4ccccc4o3)cs2)c1	none
Cc1c(C)n(CCc2ccccc2)c2ncnc(NN)c12	Cycloheximide cs 16.4
Cn1ccc(C(=O)OCC(=O)Nc2ccccc2Cl)n1	Pf growth 96h inconclusive
CN(Cc1ccccc1)C(=O)COc1cccnc1[N+](=O)[O-]	none
O=C(NCc1ccc(Cl)cc1)c1ccc2nc[nH]c2c1	none
CC1CCN(C(=O)c2cc3ccccc3cc2O)CC1	Pf growth 96h inconclusive, Pf growth 48h inconclusive
Clc1ccc2nc3c4ccccc4cnn3c2c1	Pf growth 96h inconclusive, Shiga inhibitor 117, Cycloheximide cs 62
O=C(Cc1ccc(F)cc1)Nc1ccc(S(=O)(=O)N2CCCCC2)cc1	none
O=S(=O)(Cc1noc(-c2ccccc2Cl)n1)c1ccccn1	Shiga inhibitor 71.8, Cycloheximide cs 41.2
COc1ccc(C2C(C(N)=O)=C(C)Nc3nc(CCCO)nn32)cc1 (stereo not given)	none
CCOc1cccc(C(=O)NNC(=O)C2C3C=CC(C3)C2C(=O)O)c1 (stereo not given)	Cycloheximide cs 20
Cc1c(CC(=O)N[C@@H](C)C(=O)O)c(=O)oc2cc3c(cc12)CCC(C)(C)O3	none
CC(C)(C)c1nnc(NC(=O)NS(=O)(=O)c2ccccc2)s1	Cycloheximide cs 23.1
O=C(Nc1ccccc1-c1ccccc1)c1cnccn1	Pf growth 96h inconclusive, Cycloheximide cs 14 (no result: Pf growth 48h)
Cc1[nH]n(C(N)=S)c(=O)c1N=Nc1cc(C(F)(F)F)ccc1Cl	Pf growth 96h inconclusive
CCN(Cc1ccccc1)C(c1ccc(Cl)cc1)c1nnnn1C(C)(C)C (stereo not given)	Pf growth 48h inconclusive
Cc1ccc(Cn2nc(C)cc2C(=O)Nc2ccc(Cl)cc2)cc1	Pf growth 96h inconclusive, Shiga inhibitor 72.4, Pf growth 48h inconclusive, Cycloheximide cs 38.6
COc1cc(C2Nc3cccc4cccc(c34)N2)ccc1O	Pf growth 96h inconclusive, Pf growth 48h inconclusive
CC(C)C(=O)NC(c1ccco1)c1ccc2cccnc2c1O (stereo not given)	Pf growth 48h 2.1µM
O=C(O)CCCn1cc(NC(=O)c2ccc(Br)o2)cn1	none
CC1CC(CCC(=O)NC(=S)Nc2ccc(S(N)(=O)=O)cc2)C(=O)O1 (stereo not given)	Pf growth 96h inconclusive
Cc1ccc(Nc2nnc(-c3ccc4c(c3)OCO4)o2)c(C)c1	Shiga inhibitor 62, Cycloheximide cs 32
Cc1ccc(-c2nnc(-c3cccc(Br)c3)o2)cc1	Shiga inhibitor 42, Cycloheximide cs 26
COc1cc(/C=c2\sc3n(c2=O)C(c2ccccc2)C(c2ccccc2)=NN=3)ccc1O (stereo not given)	Pf growth 96h 4.1µM, Pf growth 48h 4.7µM
CCOc1ccc(CCNC(=O)CN2C(=O)CCSc3ccccc32)cc1OCC	Pf growth 96h 0.19µM
CN=c1scc(-c2ccc(OC)cc2)n1/N=C(\C)c1cccnc1	Pf growth 96h inconclusive, Shiga inhibitor 57, Cycloheximide cs 32
CC1CN(C(=O)Nc2ccc3c(c2)OCCO3)CC(C)O1 (stereo not given)	none
CCc1ccc(-c2cc(C)no2)cc1S(=O)(=O)N1CCCN(Cc2ccc(F)cc2)C1	Pf growth 96h inconclusive, Pf growth 48h inconclusive
Cc1cc(-n2c(SCc3ccccc3F)nc3n[nH]c(C)c3c2=N)ccc1Cl	Pf growth 96h 4.7µM, Pf growth 48h inconclusive
Cc1ccc(NC(=O)c2cc(-c3ccccc3)nn2-c2ccccc2)c(Br)c1	Pf growth 96h 12µM, Pf growth 48h inconclusive
Nc1ccccc1-c1nnc(-c2ccc(-c3ccccc3)cc2)o1	Shiga inhibitor 43, Cycloheximide cs 47 (no result: Pf growth 48h)
O=C(CCSc1ccccc1)Nc1ccccc1C(=O)N1CCCC1	none
Cc1ccc(S(=O)(=O)Nc2ccccc2C(=O)N2CCCCC2C)c(C)c1NS(C)(=O)=O (stereo not given)	none
COc1ccc(OC)c(-c2nn(-c3ccccc3)cc2C(=O)N2CCc3ccccc3C2)c1	Pf growth 96h inconclusive, Pf growth 48h 10.4µM (no result: Shiga inhibitor, LmPK inhibitor, Cycloheximide cs)
